Results: PubChem BioAssay AID1159580 (chemical genetic matrix, 2015)
Hit rate of the full screen: of about 5,500 compounds, about 2,000 (36%) were called active. About 18% were inconclusive and are not listed. No stated cut-off is given here; in the data, active means normalized growth mostly below about 0.91 (no sharp cut-off); inconclusive means no clear call, values can overlap the other calls; inactive means mostly above about 0.92. Some of the results follow.

Experiment: chemical genetic growth profiling, strain panel (AID 1159580);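 further: tested at 20 µM; growth read once vehicle control cultures reached saturation at 30 °C; 1 = growth at the plate median or of vehicle wells; lower values mean less growth of the strain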
Details: growth OD

Measured: normalized growth

CCCCC/C=C\C/C=C\C/C=C\C/C=C\CCCC(=O)O
inactive: S. cerevisiae deletion strains, locus YJR043C, strain POL32, hits give low values 0.975 | S. cerevisiae deletion strains, locus YJR075W, strain HOC1, hits give low values 0.968 | S. cerevisiae deletion strains, locus YKL009W, strain mrt4, hits give low values 0.982 | S. cerevisiae deletion strains, locus YKL068W, hits give low values 0.973 | S. cerevisiae deletion strains, locus YKL085W, strain MDH1 (second series), hits give low values 0.958 | S. cerevisiae deletion strains, locus YKL085W, strain MDH1, hits give low values 0.958 | S. cerevisiae deletion strains, locus YKL160W, strain elf1, hits give low values 0.98 | S. cerevisiae deletion strains, locus YKL190W, strain CNB1, hits give low values 0.987 | S. cerevisiae deletion strains, locus YKR026C, strain gcn3, hits give low values 0.944 | S. cerevisiae deletion strains, locus YKR091W, strain srl3, hits give low values 0.967 | S. cerevisiae deletion strains, locus YLL001W, strain dnm1, hits give low values 0.96 | S. cerevisiae deletion strains, locus YLL026W, hits give low values 0.976 | S. cerevisiae deletion strains, locus YLL041C, strain sdh2, hits give low values 0.975 | S. cerevisiae deletion strains, locus YLR027C, strain aat2, hits give low values 0.978 | S. cerevisiae deletion strains, locus YLR039C, strain RIC1, hits give low values 0.686 | S. cerevisiae deletion strains, locus YLR058C, strain SHM2, hits give low values 0.972 | S. cerevisiae deletion strains, locus YLR102C, strain apc9, hits give low values 0.971 | S. cerevisiae deletion strains, locus YLR221C, strain rsa3, hits give low values 0.972 | S. cerevisiae deletion strains, locus YLR258W, strain gsy2, hits give low values 0.966 | S. cerevisiae deletion strains, locus YLR262C, strain YPT6, hits give low values 0.719 | S. cerevisiae deletion strains, locus YLR268W, strain sec22, hits give low values 1.01 | S. cerevisiae deletion strains, locus YLR320W, strain mms22, hits give low values 0.884 | S. cerevisiae deletion strains, locus YLR330W, strain CHS5, hits give low values 0.984 | S. cerevisiae deletion strains, locus YLR342W, strain FKS1 (second series), hits give low values 0.942 | S. cerevisiae deletion strains, locus YLR342W, strain FKS1, hits give low values 0.969 | S. cerevisiae deletion strains, locus YLR357W, strain rsc2, hits give low values 0.935 | S. cerevisiae deletion strains, locus YLR370C, strain arc18, hits give low values 0.964 | S. cerevisiae deletion strains, locus YLR371W, strain rom2, hits give low values 0.975 | S. cerevisiae deletion strains, locus YLR384C, strain iki3, hits give low values 0.982 | S. cerevisiae deletion strains, locus YLR418C, strain cdc73, hits give low values 0.953 | S. cerevisiae deletion strains, locus YML016C, strain PPZ1, hits give low values 1 | S. cerevisiae deletion strains, locus YML032C, strain rad52, hits give low values 0.967 | S. cerevisiae deletion strains, locus YML120C, strain ndi1, hits give low values 0.986 | S. cerevisiae deletion strains, locus YML124C, strain tub3, hits give low values 0.983 | S. cerevisiae deletion strains, locus YMR058W, strain fet3, hits give low values 0.919 | S. cerevisiae deletion strains, locus YMR078C, strain ctf18, hits give low values 0.964 | S. cerevisiae deletion strains, locus YMR125W, strain sto1, hits give low values 0.977 | S. cerevisiae deletion strains, locus YMR129W, hits give low values 0.977 | S. cerevisiae deletion strains, locus YMR205C, strain PFK2, hits give low values 0.919 | S. cerevisiae deletion strains, locus YMR223W, strain ubp8, hits give low values 0.953 | S. cerevisiae deletion strains, locus YMR231W, strain pep5, hits give low values 0.974 | S. cerevisiae deletion strains, locus YMR263W, strain SAP30, hits give low values 1 | S. cerevisiae deletion strains, locus YMR307W, strain GAS1, hits give low values 0.966 | S. cerevisiae deletion strains, locus YNL067W, strain RPL9B, hits give low values 0.987 | S. cerevisiae deletion strains, locus YNL128W, strain TEP1, hits give low values 0.995 | S. cerevisiae deletion strains, locus YNL153C, strain GIM3, hits give low values 1 | S. cerevisiae deletion strains, locus YNL209W, strain ssb2, hits give low values 0.983 | S. cerevisiae deletion strains, locus YNL233W, strain BNI4, hits give low values 0.981 | S. cerevisiae deletion strains, locus YNL248C, strain rpa49, hits give low values 0.972 | S. cerevisiae deletion strains, locus YNL250W, strain rad50, hits give low values 0.924 | S. cerevisiae deletion strains, locus YNL271C, strain bni1, hits give low values 0.973 | S. cerevisiae deletion strains, locus YNL298W, strain CLA4, hits give low values 0.956 | S. cerevisiae deletion strains, locus YNL322C, strain KRE1 (second series), hits give low values 0.996 | S. cerevisiae deletion strains, locus YNL322C, strain KRE1, hits give low values 0.986 | S. cerevisiae deletion strains, locus YNR049C, strain mso1, hits give low values 0.971 | S. cerevisiae deletion strains, locus YNR052C, strain pop2, hits give low values 0.977 | S. cerevisiae deletion strains, locus YOL006C, strain TOP1, hits give low values 0.836 | S. cerevisiae deletion strains, locus YOL012C, strain htz1 0.8 | S. cerevisiae deletion strains, locus YOL147C, strain pex11, hits give low values 0.987 | S. cerevisiae deletion strains, locus YOR001W, strain rrp6, hits give low values 0.971 | S. cerevisiae deletion strains, locus YOR061W, strain CKA2, hits give low values 0.986 | S. cerevisiae deletion strains, locus YOR069W, strain VPS5, hits give low values 0.99 | S. cerevisiae deletion strains, locus YOR070C, strain gyp1, hits give low values 0.98 | S. cerevisiae deletion strains, locus YOR080W, strain dia2, hits give low values 0.97 | S. cerevisiae deletion strains, locus YOR083W, strain WHI5, hits give low values 0.996 | S. cerevisiae deletion strains, locus YOR106W, strain vam3, hits give low values 0.978 | S. cerevisiae deletion strains, locus YOR136W, strain idh2, hits give low values 0.965 | S. cerevisiae deletion strains, locus YOR144C, strain elg1, hits give low values 0.986 | S. cerevisiae deletion strains, locus YOR184W, strain ser1, hits give low values 0.895 | S. cerevisiae deletion strains, locus YOR265W, strain rbl2, hits give low values 0.978 | S. cerevisiae deletion strains, locus YOR270C, strain vph1, hits give low values 0.924 | S. cerevisiae deletion strains, locus YOR290C, strain snf2, hits give low values 0.89 | S. cerevisiae deletion strains, locus YOR316C, strain cot1, hits give low values 0.982 | S. cerevisiae deletion strains, locus YPL051W, strain arl3, hits give low values 0.985 | S. cerevisiae deletion strains, locus YPL055C, strain LGE1, hits give low values 0.972 | S. cerevisiae deletion strains, locus YPL078C, strain atp4, hits give low values 0.967 | S. cerevisiae deletion strains, locus YPL106C, strain sse1, hits give low values 0.931 | S. cerevisiae deletion strains, locus YPL240C, strain hsp82, hits give low values 0.978 | S. cerevisiae deletion strains, locus YPL241C, strain CIN2, hits give low values 0.986 | S. cerevisiae deletion strains, locus YPR119W, strain clb2, hits give low values 0.969 | S. cerevisiae deletion strains, locus YPR141C, strain kar3, hits give low values 0.975 | S. cerevisiae deletion strains, locus YPR163C, strain tif3, hits give low values 0.965 | S. cerevisiae deletion strains, locus YPR167C, strain met16, hits give low values 0.986 | S. cerevisiae deletion strains, strain wtn01, hits give low values 0.972 | S. cerevisiae strains, strain wild type, hits give low values 0.976
active: S. cerevisiae deletion strains, locus YKR001C, strain vps1, hits give low values 0.857 | S. cerevisiae deletion strains, locus YLR262C, strain YPT6 (second series), hits give low values 0.856 | S. cerevisiae deletion strains, locus YNL071W, strain lat1, hits give low values 0.857 | S. cerevisiae deletion strains, locus YNL307C, strain MCK1, hits give low values 0.733
